{"source": "PubChem BioAssay (NCATS)", "note": "Values joined by “and” are separate entries in the source; they are usually repeats but may differ in a detail not shown here. Equal entries are not always repeated. Results filed as inconclusive are left out. A call without a number means that no potency is given here. More than one record can exist for a structure, and the calls need not agree. Active and inactive are the calls of the source. Calls come from the whole dose curve; as a rule, active = well fitted inhibition curve with a large enough effect; inconclusive = small, poorly fitted or top-dose-only effect; inactive = flat fitted curve, though single readings scatter. Non-standard residues stand in square brackets, D forms with d. Residues, ends and D or L forms follow the SMILES beside them. Peptide text beside a SMILES is read from it. *: point of attachment. Sta = CC(C)C[C@H](N)[C@@H](O)CC(=O)O; Isovaleryl = CC(C)CC(=O)*"}
{"assay": "P-glycoprotein substrates identified in KB-8-5-11 adenocarcinoma cell line, qHTS therapeutic library screen (AID 1346987); note: nearly all actives have a fitted effect of over 65% in size; note: potency is the fitted concentration of half-maximal effect", "details": "KB-8-5-11 (P-gp overexpressing) viability, CellTiter-Glo, 72 h; series mostly up to 44.5 µM; activity change, negative = cytotoxicity: at the top concentration", "source_text": "The ATP-binding cassette transporters P-glycoprotein (P-gp) is known to limit brain penetration of many chemotherapy drugs. […] As such, we developed a high-throughput screen (HTS) to identify substrates of P-gp from a series of chemical libraries including the National Center for Advancing Translational Sciences Pharmaceutical Collection NPC, 2,816 compounds), testing a total of 10,804 compounds, most of which have known mechanisms of action. We used the CellTiter-Glo viability assay to test library compounds against the parental KB-3-1 human cervical adenocarcinoma cell line and the colchicine-selected sub-line KB-8-5-11 that over-expresses P-gp. KB-8-5-11 cells were also tested in the presence of a P-gp inhibitor (tariquidar) to assess reversability of transporter-mediated resistance. Of the tested compounds, a total of 90 P-gp substrates were identified including 55 newly identified P-gp substrates. Substrates were confirmed using an orthogonal killing assay against HEK-293 cells transfected with P-gp. As exemplars, we confirmed that […] (cyclin-dependent kinase inhibitor); AT9283, (Janus kinase 2/3 inhibitor); ispinesib (kinesin spindle protein inhibitor); gedatolisib (PKI-587, phosphoinositide 3-kinase/mammalian target of rampamycin inhibitor); GSK-690693 (AKT inhibitor); and KW-2478 (heat shock protein 90 inhibitor) were substrates , and direct ATPase stimulation was assessed. ABCG2 was also found to confer high levels of resistance to AT9283, GSK-690693 and gedatolisib, while ispinesib, AT7519 and KW-2478 were weaker substrates.\nThe HeLa derivative cell line, KB-3-1, and its colchicine-selected, P-gp-overexpressing subline, KB-8-5-11 were maintained in DMEM with 10% FCS and Pen/Strep with glutamine at 37 degree C in 5% CO2. For KB-8-5-11 cells, colchicine was added to the medium at a concentration of 100 ng/mL. HEK-293 cells transfected with empty vector (pcDNA) or vector containing human ABCB1 (MDR-19) or ABCG2 (R-5) have been described previously (Robey, Lin, Qiu, Chan & Bates, 2011) and were maintained in EMEM supplemented with 10% FCS, Pen/Strep and glutamine with 2 mg/ml G418 to select for the expression of the transporter. Cultures were confirmed to be free of mycoplasma infection using the MycoAlert Mycoplasma Detection Kit (Lonza, Walkersville, MD). For the screen, assay medium was identical to culture medium except for KB-8-5-11 where colchicine was excluded from the medium.\nAll cell lines were plated into 1536-well plates at 500 cells/well in 5 uL media. Compounds were then pinned in dose-response using a 1536-head pin tool (Kalypsis, San Diego, CA) and plates were incubated at 37 degree C in 5% CO2 for an additional 72 h. CellTiter-Glo reagent (Promega) was dispensed into the wells, incubated for 5 min and luminescence was read on a ViewLux instrument (Perkin-Elmer). Cytotoxic compounds were defined as those that yielded a curve class of -1.1, -1.2, -2.1, -2.2, -2.3, or -2.4, a maximum response of >50% and an AC50 of < 10 uM. Cherry-picked hits from screening analysis were tested with both the KB pair of cell lines, and the pcDNA (empty vector control) and MDR-19 (P-gp overexpressing) pair were tested, in the absence and presence of tariquidar."}
{"smiles": "COc1cc2nc(N3CCN(C(=O)C4CCCO4)CC3)nc(N)c2cc1OC", "note": "(stereo not given)", "Potency": "inactive"}
{"smiles": "Nc1cccc2c1CN(C1CCC(=O)NC1=O)C2=O", "note": "(stereo not given)", "Potency": "inactive"}
{"smiles": "CCC(C)(Oc1ccc(C2(c3ccc(OC(C)(CC)C(=O)O)cc3)CCCCC2)cc1)C(=O)O", "note": "(stereo not given)", "Potency": "inactive"}
{"smiles": "CC(C)[C@H](N)C(=O)OCCOCn1cnc2c(=O)[nH]c(N)nc21", "Potency": "inactive"}
{"smiles": "CCC[C@@H]1C[C@@H](C(=O)N[C@@H]([C@H]2O[C@H](SC)[C@H](O)[C@@H](O)[C@H]2O)[C@@H](C)O)N(C)C1", "activity change, negative = cytotoxicity": "-5.03% (inactive)"}
{"smiles": "COc1ccccc1N1CCN(CCN(C(=O)C2CCCCC2)c2ccccn2)CC1", "Potency": "inactive"}
{"smiles": "Nc1cc(C(Cl)=C(Cl)Cl)c(S(N)(=O)=O)cc1S(N)(=O)=O", "Potency": "inactive"}
{"smiles": "O=c1ccc2ccc(O)c(O)c2o1", "activity change, negative = cytotoxicity": "-11.4% (inactive)"}
{"smiles": "NS(=O)(=O)c1cc(C(=O)O)c(NCc2ccco2)cc1Cl", "Potency": "inactive"}
{"smiles": "C[C@]12CCC(=O)C=C1CC[C@@H]1[C@H]2[C@@H](O)C[C@@]2(C)[C@H]1CC[C@]2(O)C(=O)CO", "activity change, negative = cytotoxicity": "2.8% (inactive)"}
{"smiles": "Oc1ccc2ccccc2c1SSc1c(O)ccc2ccccc12", "Potency": "inactive"}
{"smiles": "O=C(OC1C[C@H]2CC[C@@H](C1)[N+]21CCCC1)C(O)(c1ccccc1)c1ccccc1", "note": "(stereo not given in full)", "Potency": "inactive"}
{"smiles": "O=C(O)c1cccc(-c2noc(-c3ccccc3F)n2)c1", "Potency": "inactive"}
{"smiles": "COc1cc(Nc2c(C#N)cnc3cc(OCCCN4CCN(C)CC4)c(OC)cc23)c(Cl)cc1Cl", "Potency": "inactive"}
{"smiles": "CCCc1cc(=O)[nH]c(=S)[nH]1", "Potency": "inactive"}
{"smiles": "CCCCc1ccc2nc(NC(=O)OC)[nH]c2c1", "Potency": "11.8 nM (active) and 111 nM (active)"}
{"smiles": "Cc1ccc(C)c(OCCCC(C)(C)C(=O)O)c1", "Potency": "inactive"}
{"smiles": "C[C@@H](N)C1CCC(C(=O)Nc2ccncc2)CC1", "note": "(stereo not given in full)", "outcome": "inactive"}
{"smiles": "COC(=O)[C@H](Cc1ccccc1)NC(=O)[C@@H](N)CC(=O)O", "note": "(H-Asp-Phe-OMe)", "Potency": "inactive"}
{"smiles": "O=C1c2c(O)cc(O)cc2OC(c2ccc(O)c(O)c2)C1O", "note": "(stereo not given)", "outcome": "inactive"}
{"smiles": "C=C(c1ccc(C(=O)O)cc1)c1cc2c(cc1C)C(C)(C)CCC2(C)C", "outcome": "inactive"}
{"smiles": "Cc1cc(C2CCCCC2)n(O)c(=O)c1", "Potency": "5.8 µM (active)"}
{"smiles": "Nc1ccc(S(N)(=O)=O)cc1", "Potency": "inactive"}
{"smiles": "Cc1cc2cc3c(C)cc(=O)oc3c(C)c2o1", "Potency": "inactive"}
{"smiles": "CCN(CC)C(=S)SSC(=S)N(CC)CC", "Potency": "41.8 nM (active) and inactive"}
{"smiles": "C=CCc1cc(OC)c(O)c(C(=O)NCCO)c1", "Potency": "inactive"}
{"smiles": "Nc1ncn([C@H]2C[C@H](O)[C@@H](CO)O2)c(=O)n1", "Potency": "inactive"}
{"smiles": "CCCOc1ccc2nc(NC(=O)OC)[nH]c2c1", "Potency": "231 nM (active) and 651 nM (active) and 11.8 nM (active)"}
{"smiles": "c1ccc2[nH]c(-c3cscn3)nc2c1", "Potency": "inactive"}
{"smiles": "CN(C)c1ccc2nc3ccc(=[N+](C)C)cc-3sc2c1", "Potency": "3.32 µM (active) and 6.51 µM (active)"}
{"smiles": "Nc1nc(OCc2ccccc2)c2[nH]cnc2n1", "activity change, negative = cytotoxicity": "4.18% (inactive)"}
{"smiles": "CC(C)CC(=O)N[C@H](C(=O)N[C@H](C(=O)N[C@@H](CC(C)C)[C@@H](O)CC(=O)N[C@@H](C)C(=O)N[C@@H](CC(C)C)[C@@H](O)CC(=O)O)C(C)C)C(C)C", "note": "(Isovaleryl-VV[Sta]A[Sta]-OH)", "Potency": "inactive"}
{"smiles": "C[C@H](Cn1cnc2c(N)ncnc21)OCP(=O)(O)O", "activity change, negative = cytotoxicity": "5.85% (inactive)"}
{"smiles": "O=C(NCCO[N+](=O)[O-])c1cccnc1", "outcome": "inactive"}
{"smiles": "O=Nc1c(-c2c(O)[nH]c3cc(Br)ccc23)[nH]c2ccccc12", "Potency": "9.35 µM (active)"}
{"smiles": "COc1cc2c(N3CCN(C(=O)Nc4ccc(OC(C)C)cc4)CC3)ncnc2cc1OCCCN1CCCCC1", "Potency": "inactive"}
{"smiles": "NCCCCNCCCN", "activity change, negative = cytotoxicity": "1.95% (inactive)"}
{"smiles": "Cc1cccc(C#Cc2ccccc2)n1", "activity change, negative = cytotoxicity": "-22.6% (inactive)"}
{"smiles": "O=P(O)(O)C(O)(Cn1ccnc1)P(=O)(O)O", "Potency": "inactive"}
{"smiles": "Cn1c(NCCN(CCO)CCCc2ccc([N+](=O)[O-])cc2)cc(=O)n(C)c1=O", "Potency": "inactive"}
